Legend:
Test in all cases: MAPPIT interaction score (arbitrary units); higher = stronger binary interaction signal, active = hit call of the paper;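 active = MAPPIT score above the 99th percentile of random reference set scores in the same batch; inactive = at or below it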
CG10510 = conditions: MAPPIT configuration: N-N; pair source set: Finley_Y2H
CG31111 = conditions: MAPPIT configuration: N-N; pair source set: DPIM
CkIIbeta = target: CkIIbeta
Pkc98E = conditions: MAPPIT configuration: N-N; pair source set: Finley_Y2H
CG11570 = conditions: pair source set: RRS
MFS16 = conditions: MAPPIT configuration: N-N; pair source set: DPIM
Tsp = conditions: MAPPIT configuration: N-N; pair source set: DPIM
CG11149 = conditions: pair source set: RRS
CG14323 = conditions: MAPPIT configuration: N-N; pair source set: RRS
CG34268 = conditions: MAPPIT configuration: N-N; pair source set: RRS
CG11327 = conditions: MAPPIT configuration: N-C; pair source set: screen_3

Measured: MAPPIT interaction score
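Also: HEK293T cells with Epo stimulation, STAT-responsive firefly luciferase reporter, fold induction versus unstimulated cells divided by the larger fold induction of two negative controls lacking either bait or prey.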

B1: CkIIalpha (protein)
chain: MTLPSAARVYTDVNAHKPDEYWDYENYVVDWGNQDDYQLVRKLGRGKYSEVFEAINITTTEKCVVKILKPVKKKKIKREIKILENLRGGTNIITLLAVVKDPVSRTPALIFEHVNNTDFKQLYQTLTDYEIRYYLFELLKALDYCHSMGIMHRDVKPHNVMIDHENRKLRLIDWGLAEFYHPGQEYNVRVASRYFKGPELLVDYQMYDYSLDMWSLGCMLASMIFRKEPFFHGHDNYDQLVRIAKVLGTEELYAYLDKYNIDLDPRFHDILQRHSRKRWERFVHSDNQHLVSPEALDFLDKLLRYDHVDRLTAREAMAHPYFLPIVNGQMNPNNQQ
inactive: CG10510 0.0158 | CG31111 0.429 | CkIIbeta; MAPPIT configuration: N-C, pair source set: Lit-BM-16 3.22 | Pkc98E 0.257
active: CkIIbeta; MAPPIT configuration: N-N, pair source set: Lit-BM-16 4.3 | CkIIbeta; MAPPIT configuration: N-N, pair source set: screen_1 4.3

B2: mRpS24 (protein)
chain: MNFLKKLLPQVATEVQQLSRSGFHTSSVCCRVQSGRYRITTKRNRPLTYEMANPPHFIGHRKSWNSWNTSTMKDALRPSQTAIEDVFIRKFVTGTWHALVCSEVIIKRQHNTIRIAALIRQAITPRKMYFLIGYTEELLSYWMQCPVTLELQTVGDKKDVVFKYI
inactive: CG11570; MAPPIT configuration: N-C 0.0908 | CG11570; MAPPIT configuration: N-N -0.09 | MFS16 0.186 | Tsp 0.192

B3: wuho (protein)
chain: MCTTISFAEPEIVLGHGRRVLFVNPDDLQIFKEIELPPDLGLKGHTSQSQESCTAAAAASTATAASGQAPGGKEQQLANQPEEGGTSASASGLGCATSTSVQNVAYSPDGQLLAVTTSGKQKALLLYRSRPENARLLSARPLARASSALRFCSDSSSILVTDKTGDCYQYDCVEVEAPPRLLLGHLSVVYDILWSEDQQHIITCDRDDKIRVTNYPATFDIHSYCLGHREFVSGLALLTEQHIASASGDKTLRVWNYIQGKELLQHELPAPAVRLLVRQLEPEKVFQAAVLFYEHVDALGLYRLERSSDDTWSVTATQLVCAEAGSWSISNFTLTSDRIYITGAENERLSLRVYDIATGQPASSGVPEGWLKMVLDGLGANEEGAPPFIPEDLSVWFKKRFDNVSDYLERKKRRIEEQQQQKCG
inactive: CG11149; MAPPIT configuration: N-C 0.206 | CG11149; MAPPIT configuration: N-N -0.175 | CG14323 0.00913 | CG34268 0.0545

B4: Eh (protein)
chain: MNCKPLILCTFVAVAMCLVHFGNALPAISHYTHKRFDSMGGIDFVQVCLNNCVQCKTMLGDYFQGQTCALSCLKFKGKAIPDCEDIASIAPFLNALE
inactive: CG11327 1.52

— the supplement of paper PMC10105736
